Data reported in the supplement of paper PMC11732987, “Enantioselective OTUD7B fragment discovery through chemoproteomics screening and high-throughput optimisation” (Communications Chemistry, 2025).

Tests used:
Experiment in all cases: log2 ratio of Biotin-Ahx-Ub-VS probe labelling (fragment/DMSO); higher = less target engagement (more negative = stronger competition), active = hit call of the paper (q ≤ 0.05, log2 ratio ≤ -1)
Details in all cases: compound concentration: 200 uM; treatment time: 3 h
ALG13 = target: T1, ALG13 (UniProt Q9NP73)
T1 sequence (whole entry): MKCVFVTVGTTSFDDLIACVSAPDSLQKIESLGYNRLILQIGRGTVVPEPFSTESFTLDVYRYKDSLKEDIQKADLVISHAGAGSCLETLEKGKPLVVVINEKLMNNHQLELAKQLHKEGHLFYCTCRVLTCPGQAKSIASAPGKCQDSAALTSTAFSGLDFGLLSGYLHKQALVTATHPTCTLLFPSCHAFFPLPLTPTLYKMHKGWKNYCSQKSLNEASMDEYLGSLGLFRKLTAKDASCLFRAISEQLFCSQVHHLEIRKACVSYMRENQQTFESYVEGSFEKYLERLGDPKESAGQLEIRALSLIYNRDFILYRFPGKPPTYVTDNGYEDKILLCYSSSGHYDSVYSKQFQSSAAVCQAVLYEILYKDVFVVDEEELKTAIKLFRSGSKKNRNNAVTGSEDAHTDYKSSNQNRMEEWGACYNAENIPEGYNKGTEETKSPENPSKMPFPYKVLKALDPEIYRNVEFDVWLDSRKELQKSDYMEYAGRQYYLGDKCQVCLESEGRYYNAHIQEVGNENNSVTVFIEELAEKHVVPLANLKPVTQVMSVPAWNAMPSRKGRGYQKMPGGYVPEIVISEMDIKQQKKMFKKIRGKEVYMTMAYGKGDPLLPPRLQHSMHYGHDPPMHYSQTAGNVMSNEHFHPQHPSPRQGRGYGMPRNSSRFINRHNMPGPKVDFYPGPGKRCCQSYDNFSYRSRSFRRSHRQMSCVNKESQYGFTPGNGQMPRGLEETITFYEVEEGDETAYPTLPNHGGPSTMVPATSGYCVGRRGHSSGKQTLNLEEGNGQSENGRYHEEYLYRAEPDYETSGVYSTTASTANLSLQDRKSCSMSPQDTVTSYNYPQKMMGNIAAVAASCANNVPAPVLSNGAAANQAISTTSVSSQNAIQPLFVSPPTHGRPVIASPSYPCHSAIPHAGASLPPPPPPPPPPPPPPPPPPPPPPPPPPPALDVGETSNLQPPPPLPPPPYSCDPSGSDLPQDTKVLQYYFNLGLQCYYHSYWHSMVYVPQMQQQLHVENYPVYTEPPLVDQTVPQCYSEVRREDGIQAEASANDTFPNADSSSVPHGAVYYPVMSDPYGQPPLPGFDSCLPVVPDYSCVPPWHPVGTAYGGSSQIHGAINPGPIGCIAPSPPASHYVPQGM
In short: (§1)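 Triplicate samples of HEK293T lysate, 495 µg each, received fragment at 200 µM or vehicle for 3 h, followed by Biotin-Ahx-Ub-VS (0.5 µM final) for 1 h. After NeutrAvidin enrichment of labelled DUBs and LysC/trypsin digestion, peptides were run by diaPASEF LC-MS/MS. The values are average log2 fragment/vehicle ratios from global-median-normalised Spectronaut label-free quantities, tested by unpaired t-test on proteins having ≥2 unique peptides.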

ATXN3 = ATXN3 (UniProt P54252)
Sequence of ATXN3 (P54252 whole entry): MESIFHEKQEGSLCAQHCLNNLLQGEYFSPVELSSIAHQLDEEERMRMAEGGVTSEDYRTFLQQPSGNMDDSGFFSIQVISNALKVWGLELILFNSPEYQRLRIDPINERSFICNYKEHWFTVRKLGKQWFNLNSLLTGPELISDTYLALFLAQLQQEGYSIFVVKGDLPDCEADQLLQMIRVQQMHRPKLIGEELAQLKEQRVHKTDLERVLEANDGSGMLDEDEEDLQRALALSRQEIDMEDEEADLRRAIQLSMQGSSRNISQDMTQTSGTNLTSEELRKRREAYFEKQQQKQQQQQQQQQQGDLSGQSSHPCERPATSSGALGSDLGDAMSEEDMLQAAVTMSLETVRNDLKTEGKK
In short: as §1

BAP1 = target: T2, BAP1 (UniProt Q92560)
T2 sequence (whole entry): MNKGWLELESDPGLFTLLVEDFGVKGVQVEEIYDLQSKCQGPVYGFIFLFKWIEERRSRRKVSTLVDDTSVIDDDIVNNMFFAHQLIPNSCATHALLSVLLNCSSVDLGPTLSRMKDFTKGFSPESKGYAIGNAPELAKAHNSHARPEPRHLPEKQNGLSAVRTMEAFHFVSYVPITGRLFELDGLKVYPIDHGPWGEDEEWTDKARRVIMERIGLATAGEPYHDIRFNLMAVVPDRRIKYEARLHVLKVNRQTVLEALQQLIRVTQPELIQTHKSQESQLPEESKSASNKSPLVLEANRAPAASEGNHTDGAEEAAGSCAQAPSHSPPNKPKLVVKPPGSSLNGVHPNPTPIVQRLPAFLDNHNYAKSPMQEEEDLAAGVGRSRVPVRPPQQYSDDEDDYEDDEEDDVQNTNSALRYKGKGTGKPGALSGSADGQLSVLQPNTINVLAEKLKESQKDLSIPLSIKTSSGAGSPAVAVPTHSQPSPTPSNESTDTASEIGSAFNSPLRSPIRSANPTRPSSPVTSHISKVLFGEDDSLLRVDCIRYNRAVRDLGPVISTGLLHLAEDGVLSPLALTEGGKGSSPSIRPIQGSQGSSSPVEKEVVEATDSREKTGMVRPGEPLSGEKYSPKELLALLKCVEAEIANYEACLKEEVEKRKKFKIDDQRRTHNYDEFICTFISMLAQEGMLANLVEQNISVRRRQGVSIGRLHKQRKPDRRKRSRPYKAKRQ
In short: as §1

EIF3F = EIF3F (UniProt O00303)
Sequence of EIF3F (O00303 whole entry): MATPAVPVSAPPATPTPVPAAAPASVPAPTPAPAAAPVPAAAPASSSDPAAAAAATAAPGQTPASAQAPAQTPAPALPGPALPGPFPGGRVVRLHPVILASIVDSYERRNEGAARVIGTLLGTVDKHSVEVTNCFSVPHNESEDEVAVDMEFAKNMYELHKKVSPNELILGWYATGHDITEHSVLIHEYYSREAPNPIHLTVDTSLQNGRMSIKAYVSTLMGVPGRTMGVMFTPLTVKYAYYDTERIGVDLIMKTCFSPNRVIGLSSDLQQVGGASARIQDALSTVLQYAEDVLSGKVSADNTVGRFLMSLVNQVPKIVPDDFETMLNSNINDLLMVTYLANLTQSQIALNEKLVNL
In short: as §1

EIF3H = EIF3H (UniProt O15372)
Sequence of EIF3H (O15372 whole entry): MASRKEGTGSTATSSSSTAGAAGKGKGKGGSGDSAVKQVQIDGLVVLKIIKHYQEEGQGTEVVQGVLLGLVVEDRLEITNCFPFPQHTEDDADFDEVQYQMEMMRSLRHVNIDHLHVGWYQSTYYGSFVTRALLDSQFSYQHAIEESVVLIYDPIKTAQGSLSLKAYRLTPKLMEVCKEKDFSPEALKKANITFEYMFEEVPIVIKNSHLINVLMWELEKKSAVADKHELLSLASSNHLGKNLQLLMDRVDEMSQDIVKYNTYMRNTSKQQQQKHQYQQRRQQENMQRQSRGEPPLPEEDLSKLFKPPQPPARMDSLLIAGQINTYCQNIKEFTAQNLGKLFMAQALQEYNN
In short: as §1

FAM105A = target: T3, FAM105A (UniProt Q9NUU6)
T3 sequence (whole entry): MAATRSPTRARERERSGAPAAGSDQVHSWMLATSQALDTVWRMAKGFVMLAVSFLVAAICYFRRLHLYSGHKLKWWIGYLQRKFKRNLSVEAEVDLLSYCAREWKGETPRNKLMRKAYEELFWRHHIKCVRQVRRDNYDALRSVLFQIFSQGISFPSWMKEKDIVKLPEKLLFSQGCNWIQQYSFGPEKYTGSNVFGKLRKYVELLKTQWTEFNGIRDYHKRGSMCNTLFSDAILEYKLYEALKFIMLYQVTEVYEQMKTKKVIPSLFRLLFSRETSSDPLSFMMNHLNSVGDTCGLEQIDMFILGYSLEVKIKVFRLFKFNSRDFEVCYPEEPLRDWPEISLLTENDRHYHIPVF
In short: as §1

OTUB1 = OTUB1 (UniProt Q96FW1)
Sequence of OTUB1 (Q96FW1 whole entry): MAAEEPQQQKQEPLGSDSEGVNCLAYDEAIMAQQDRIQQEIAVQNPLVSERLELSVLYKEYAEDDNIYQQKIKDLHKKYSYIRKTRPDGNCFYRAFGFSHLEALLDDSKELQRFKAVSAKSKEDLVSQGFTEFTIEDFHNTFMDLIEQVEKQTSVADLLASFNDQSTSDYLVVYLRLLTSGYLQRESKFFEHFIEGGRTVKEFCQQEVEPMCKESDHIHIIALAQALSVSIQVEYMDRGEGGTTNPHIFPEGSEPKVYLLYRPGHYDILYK
In short: as §1

OTUD4 = target: T4, OTUD4 (UniProt Q01804)
T4 sequence (whole entry): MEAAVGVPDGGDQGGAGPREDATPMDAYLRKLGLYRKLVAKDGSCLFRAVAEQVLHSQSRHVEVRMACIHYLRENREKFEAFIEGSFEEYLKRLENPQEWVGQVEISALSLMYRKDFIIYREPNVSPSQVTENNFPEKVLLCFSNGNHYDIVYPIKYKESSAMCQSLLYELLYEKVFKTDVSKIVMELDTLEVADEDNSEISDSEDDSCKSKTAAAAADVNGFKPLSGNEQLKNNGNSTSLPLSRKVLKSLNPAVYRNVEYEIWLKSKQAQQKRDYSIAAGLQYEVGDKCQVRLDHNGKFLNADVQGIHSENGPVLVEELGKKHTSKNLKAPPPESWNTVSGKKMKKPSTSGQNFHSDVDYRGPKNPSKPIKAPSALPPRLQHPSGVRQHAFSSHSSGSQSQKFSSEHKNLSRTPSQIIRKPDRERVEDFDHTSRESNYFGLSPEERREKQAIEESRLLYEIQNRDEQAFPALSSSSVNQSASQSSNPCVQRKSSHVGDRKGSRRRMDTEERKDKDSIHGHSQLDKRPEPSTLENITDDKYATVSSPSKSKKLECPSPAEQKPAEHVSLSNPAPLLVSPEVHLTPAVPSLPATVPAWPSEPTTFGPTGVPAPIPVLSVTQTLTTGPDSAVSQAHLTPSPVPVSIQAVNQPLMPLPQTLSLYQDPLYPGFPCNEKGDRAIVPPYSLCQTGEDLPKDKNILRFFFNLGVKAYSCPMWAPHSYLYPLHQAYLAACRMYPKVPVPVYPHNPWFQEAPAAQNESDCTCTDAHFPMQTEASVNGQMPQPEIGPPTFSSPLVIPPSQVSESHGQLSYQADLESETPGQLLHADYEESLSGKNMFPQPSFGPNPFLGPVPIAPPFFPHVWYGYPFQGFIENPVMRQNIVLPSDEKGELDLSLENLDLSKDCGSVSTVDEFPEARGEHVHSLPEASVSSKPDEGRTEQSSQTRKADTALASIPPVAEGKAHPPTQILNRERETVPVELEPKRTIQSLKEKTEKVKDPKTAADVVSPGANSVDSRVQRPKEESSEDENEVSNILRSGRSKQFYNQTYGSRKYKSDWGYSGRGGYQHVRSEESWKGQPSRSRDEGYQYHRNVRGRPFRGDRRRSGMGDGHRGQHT
In short: as §1

OTUD5 = target: T5, OTUD5 (UniProt Q96G74)
T5 sequence (whole entry): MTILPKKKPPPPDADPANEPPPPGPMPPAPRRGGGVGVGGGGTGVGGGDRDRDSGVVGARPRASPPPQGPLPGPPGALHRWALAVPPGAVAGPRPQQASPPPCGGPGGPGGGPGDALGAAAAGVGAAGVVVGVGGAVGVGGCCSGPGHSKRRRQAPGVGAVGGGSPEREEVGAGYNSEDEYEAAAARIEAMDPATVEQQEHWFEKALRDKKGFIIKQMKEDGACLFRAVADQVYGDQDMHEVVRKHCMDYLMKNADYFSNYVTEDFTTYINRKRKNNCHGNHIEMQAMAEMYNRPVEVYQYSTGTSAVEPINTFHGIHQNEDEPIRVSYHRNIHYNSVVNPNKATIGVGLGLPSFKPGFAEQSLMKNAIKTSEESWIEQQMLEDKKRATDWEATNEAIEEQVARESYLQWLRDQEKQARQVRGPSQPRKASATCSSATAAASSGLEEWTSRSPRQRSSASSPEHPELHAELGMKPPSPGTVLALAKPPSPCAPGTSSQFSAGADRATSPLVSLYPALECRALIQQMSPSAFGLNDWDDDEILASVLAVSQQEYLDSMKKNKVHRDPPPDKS
In short: as §1

Measured: log2 ratio of Biotin-Ahx-Ub-VS probe labelling

O=C(CCl)NCC1(c2ccccc2)CC1
active: ALG13 -1.4 | BAP1 -1.15
inactive: ATXN3 0.0359 | EIF3F -0.053 | EIF3H 0.176 | FAM105A -0.0439 | OTUB1 0.0757 | OTUD4 -0.368 | OTUD5 -0.335
